The source made the active and inactive calls. Rule as the data show it: active = IC50 below about 9 µM; inactive = the rest.
These compounds were tested on Ba/F3 Cytotoxicity (assay: JAK2V617F project follow-up: kinase, reporter, cytotoxicity – HEL and Ba/F3 cells, late-stage follow-up (AID 2165)). Settings: JAK2V617F panel: kinase, IRF1 reporter.

Structure (SMILES) | IC50
N#CC(C#N)=Cc1cc(O)c(O)c(I)c1 | 8990 nM (active)
CC(C)[C@@H](CO)Nc1nc(Nc2cccc(Cl)c2)c2ncn(C(C)C)c2n1 | 950 nM (active)
N#CC(C#N)=Cc1ccc(O)c(O)c1 | 2560 nM (active)

— PubChem BioAssay AID2165 (The Scripps Research Institute Molecular Screening Center, 2009)
